Drawing on PubChem BioAssay (Tox21), this text covers Potency for 28 compounds.

Records with an inconclusive call do not appear. A call without a number means that no potency is given here. Active and inactive are the calls of the source. Calls follow the shape of the dose curve; as a rule, active = well fitted cell-killing curve with a large enough effect in the repeat runs; inconclusive = weak or mixed curves, or effect the other way; inactive = flat fitted curve, though single readings scatter.

This assay is described as follows: cAMP Responsive Elements (CRE) small molecule antagonists, cell-based qHTS assay: qHTS cell viability counter screen (AID 2060913). Also: nearly all actives have a fitted effect of over 40% in size. To be noted: CRE-bla HEK293T viability, CellTiter-Glo luminescence, 5 h; series mostly up to 92.4 µM. A digest of the protocol:
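Cytotoxicity counter screen multiplexed with the CRE-bla antagonist read: HEK293T cells in DMEM with dialyzed FBS and 25 mM HEPES were treated 3 hrs under 0.25 uM final NKH477, then viability measured by CellTiter-Glo luminescence.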
`CN[C@@H](C)[C@H](O)c1ccccc1`: the Potency result was “inactive”.
As for `C=CC(=O)OCCN(C)C`, the Potency result was “inactive”.
With `CCC(C)Nc1c([N+](=O)[O-])cc(C(C)(C)C)cc1[N+](=O)[O-]` (stereo not drawn) the entry was “inactive”; with `O=C(O)c1nc(Cl)ccc1Cl`, “inactive”; with `Clc1cccc2ccccc12`, “inactive”.
Turning to `CCC(=O)C(CCN(C)C)(c1ccccc1)c1ccccc1`, the Potency result is “inactive”.
With `c1ccc2sc(SNC3CCCCC3)nc2c1`, the Potency entry was “inactive”.
The result for `ClC(Cl)=C(c1ccc(Cl)cc1)c1ccc(Cl)cc1` reads “inactive”; that for `O=S(=O)(O)C(F)(F)C(F)(F)C(F)(F)C(F)(F)F`, “inactive”.
As to `N#CCc1ccc(Cl)cc1`, the Potency result was “inactive”.
The result for `O=C(CCl)Nc1ccccc1` reads “inactive”.
For `N#Cc1c2ccccc2cc2ccccc12`, the Potency result was “inactive”.
As for `CC(C)CC#N`, the Potency entry is “inactive”.
With `CCN(CC)CCO` the entry was “inactive”; with `CCOP(=S)(OCC)Oc1ccc2c(C)c(Cl)c(=O)oc2c1`, “inactive”.
The result for `CC(C)CCCCCCCOC(=O)c1ccccc1C(=O)OCCCCCCCC(C)C` reads “inactive”.
With `C#CCOS(=O)OC1CCCCC1Oc1ccc(C(C)(C)C)cc1` (stereo not drawn) the entry was “inactive”; with `CC1N=C(N)OC1c1ccccc1` (stereo not drawn), “inactive”.
Take `C#CC(C)(C)NC(=O)c1cc(Cl)cc(Cl)c1`: the Potency entry is “inactive”.
With `O=C(Cl)C(Cl)Cl` the entry was “inactive”; with `Cc1cccc([N+](=O)[O-])c1`, “inactive”; with `O=C(O)CBr`, “inactive”.
Regarding `C[C@]12C=CC3=C4CCC(=O)C=C4CC[C@H]3[C@@H]1CC[C@@H]2O`, the Potency result is “inactive”.
In the case of `Nc1ccc(Cc2ccc(N)c(Cl)c2)cc1Cl`, the Potency result is “inactive”.
Regarding `CCCCCCCCCCBr`, the Potency entry was “inactive”.
With `CC(C)(C)c1cc(O)ccc1O` the entry was “inactive”.
The result for `C=CC(N)=O` reads “inactive”; that for `[Cl-].[Cl-].[Cl-].[Fe+3]`, “inactive”.
